Drawing on the supplement of paper PMC9262897, “Low-cost anti-mycobacterial drug discovery using engineered E. coli” (Nature Communications, 2022), this text covers growth for 28 molecules.

Structures can show the parent of a compound that is named as a salt. ± gives the standard deviation of the averaged measurements.

In one assay the test system is E. coli TESEC Mtb Asd. The assay can be described thus: growth (OD600 after 10 h); higher = more growth (less inhibition). The note with it: arabinose induction (level): High; compound 0.1 mM; raw OD600 reference: median of DMSO wells 0.331, cell-free background 0.041. How it is done: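 TESEC E. coli strains in which the native enzyme is deleted and replaced by arabinose-inducible Mtb Asd, DapB, CysH or TrpD, each grown in its selective medium. Strains were screened against the Prestwick library at 0.1 mM and 1% DMSO in 384-well format at low and high arabinose induction. Growth is read as OD600 after 10 h in triplicate.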
The molecule `C[C@@H]1C[C@H]2[C@@H]3CCC4=CC(=O)C=C[C@]4(C)[C@@]3(Cl)[C@@H](O)C[C@]2(C)[C@@]1(OC(=O)c1ccco1)C(=O)CCl` [Mometasone furoate] yielded a growth of 0.198 ± 0.049.
With `Cc1cccc(Nc2ccncc2S(=O)(=O)NC(=O)NC(C)C)c1` [Torsemide], the growth was 0.228 ± 0.029.
With `COc1nc(C)nc(Cl)c1NC1=NCCN1` [Moxonidine], the growth stood at 0.248 ± 0.033.
On the same count and under the same terms, the figure for `NC(=O)c1cccnc1` [Nicotinamide] is 0.447 ± 0.0077; for `NCCCC(O)(P(=O)(O)O)P(=O)(O)O` [Alendronate sodium] it is 0.343 ± 0.043.
Turning to `NNC(=O)c1ccncc1` [Isoniazid], the growth amounted to 0.396 ± 0.028.
`CC(C)OC(=O)C(C)(C)Oc1ccc(C(=O)c2ccc(Cl)cc2)cc1` [Fenofibrate] had a growth of 0.298 ± 0.013.
On the same count and under the same terms, the figure for `CCC[C@@H]1C[C@@H](C(=O)N[C@@H]([C@H]2O[C@H](SC)[C@H](O)[C@@H](O)[C@H]2O)[C@@H](C)O)N(C)C1` [Lincomycin hydrochloride] is 0.151 ± 0.017; for `CS(=O)(=O)OCCCCOS(C)(=O)=O` [Busulfan] it is 0.378 ± 0.022.
For the molecule `CC[C@H]1OC(=O)C[C@@H](O)[C@H](C)[C@@H](O[C@@H]2O[C@H](C)[C@@H](O[C@H]3C[C@@](C)(O)[C@@H](O)[C@H](C)O3)[C@H](N(C)C)[C@H]2O)[C@@H](CC=O)C[C@@H](C)C(=O)/C=C/C(C)=C/[C@@H]1CO[C@@H]1O[C@H](C)[C@@H](O)[C@@H](OC)[C@H]1OC` [Tylosin], the growth is 0.0667 ± 0.004.

The assay is the same for the next values; noted with them: arabinose induction (level): Low; compound 0.1 mM; raw OD600 reference: median of DMSO wells 0.417, cell-free background 0.041.
With `CC(=O)Oc1cccc2c1C(=O)c1c(OC(C)=O)cc(C(=O)O)cc1C2=O` [Diacerein], the growth was 0.348 ± 0.045.
The molecule `COc1ccc(-c2cc(=S)ss2)cc1` [Anethole-trithione] registered a growth of 0.263 ± 0.022.
Still for that read-out and setting: the figure for `O=C(O)Cc1ccccc1Nc1c(Cl)cccc1Cl` [Diclofenac sodium] is 0.179 ± 0.01.
Same read-out and setting: the figure for `CCN1CCC[C@H]1CNC(=O)c1c(O)c(Cl)cc(Cl)c1OC` [Raclopride] is 0.133 ± 0.014; for `COc1ccc(C[C@@H]2c3cc(OC)c(OC)cc3CC[N@+]2(C)CCC(=O)OCCCCCOC(=O)CC[N@@+]2(C)CCc3cc(OC)c(OC)cc3[C@H]2Cc2ccc(OC)c(OC)c2)cc1OC` [Cisatracurium besylate] it is 0.414 ± 0.032.
For `CN(C)CCOC(=O)C(c1ccccc1)C1(O)CCCC1` (stereo not drawn) [Cyclopentolate hydrochloride], the growth amounted to 0.334 ± 0.1.
`CCCCOc1ccc(C(=O)CCN2CCCCC2)cc1` [Dyclonine hydrochloride] yielded a growth of 0.252 ± 0.01.
With `CC[C@H]1OC(=O)[C@H](C)[C@@H](O[C@H]2C[C@@](C)(OC)[C@@H](O)[C@H](C)O2)[C@H](C)[C@@H](O[C@@H]2O[C@H](C)C[C@H](N(C)C)[C@H]2O)[C@](C)(O)C[C@@H](C)/C(=N\OCOCCOC)[C@H](C)[C@@H](O)[C@]1(C)O` [Roxithromycin], the growth is 0.205 ± 0.25.
Take `CCOC(=O)O[C@]1(C(=O)OCCl)CC[C@H]2[C@@H]3CCC4=CC(=O)C=C[C@]4(C)[C@H]3[C@@H](O)C[C@@]21C` [Loteprednol etabonate]: the growth came out at 0.26 ± 0.14.
Take `c1ccc2c(CC3=NCCN3)cccc2c1` [Naphazoline hydrochloride]: the growth was 0.333 ± 0.048.
`O=C(N/N=C/c1ccc([N+](=O)[O-])o1)c1ccc(O)cc1` [Nifuroxazide] registered a growth of 0.0519 ± 0.0049.
In the case of `COCCOC(=O)C1=C(C)NC(C)=C(C(=O)OC/C=C/c2ccccc2)C1c1cccc([N+](=O)[O-])c1` (stereo not drawn) [Cilnidipine], the growth was found to be 0.319 ± 0.026.
The molecule `CCN(CC)CCOC(=O)c1ccc(N)cc1` [Procaine hydrochloride] displayed a growth of 0.384 ± 0.038.
Molecule `COc1cccc(N(C)C(=S)Oc2ccc3c(c2)CCCC3)n1` [Liranaftate] showed a growth of 0.426 ± 0.045.
Consider `CC(C)(Sc1cc(C(C)(C)C)c(O)c(C(C)(C)C)c1)Sc1cc(C(C)(C)C)c(O)c(C(C)(C)C)c1` [Probucol], for which the growth was found to be 0.408 ± 0.093.
As for `C[C@@H]1[C@H](O)[C@@H](C)/C=C/C=C/C=C/C=C/C=C/C=C/C=C/[C@H](O[C@@H]2O[C@H](C)[C@@H](O)[C@H](N)[C@@H]2O)C[C@@H]2O[C@](O)(C[C@@H](O)C[C@@H](O)[C@H](O)CC[C@@H](O)C[C@@H](O)CC(=O)O[C@H]1C)C[C@H](O)[C@H]2C(=O)O` [Amphotericin B], the growth was 0.504 ± 0.026.
The same measure, in the same setting: the figure for `C[C@@H](O)[C@H]1C(=O)N2C(C(=O)O)=C(S[C@@H]3CN[C@H](C(=O)N(C)C)C3)[C@H](C)[C@H]12` [Meropenem] is 0.0552 ± 0.0001; for `CC1CCc2cc(F)cc3c(=O)c(C(=O)O)cn1c23` (stereo not drawn) [Flumequine] it is 0.0732 ± 0.0099.
